Experimental data: the supplement of paper PMC11732987, “Enantioselective OTUD7B fragment discovery through chemoproteomics screening and high-throughput optimisation” (Communications Chemistry, 2025)

Key:
Experiment in all cases: log2 ratio of Biotin-Ahx-Ub-VS probe labelling (fragment/DMSO); higher = less target engagement (more negative = stronger competition), active = hit call of the paper (q ≤ 0.05, log2 ratio ≤ -1)
Conditions in all cases: compound concentration: 200 uM; treatment time: 3 h
USP19 = target: T1, USP19 (UniProt O94966)
T1 sequence (whole entry): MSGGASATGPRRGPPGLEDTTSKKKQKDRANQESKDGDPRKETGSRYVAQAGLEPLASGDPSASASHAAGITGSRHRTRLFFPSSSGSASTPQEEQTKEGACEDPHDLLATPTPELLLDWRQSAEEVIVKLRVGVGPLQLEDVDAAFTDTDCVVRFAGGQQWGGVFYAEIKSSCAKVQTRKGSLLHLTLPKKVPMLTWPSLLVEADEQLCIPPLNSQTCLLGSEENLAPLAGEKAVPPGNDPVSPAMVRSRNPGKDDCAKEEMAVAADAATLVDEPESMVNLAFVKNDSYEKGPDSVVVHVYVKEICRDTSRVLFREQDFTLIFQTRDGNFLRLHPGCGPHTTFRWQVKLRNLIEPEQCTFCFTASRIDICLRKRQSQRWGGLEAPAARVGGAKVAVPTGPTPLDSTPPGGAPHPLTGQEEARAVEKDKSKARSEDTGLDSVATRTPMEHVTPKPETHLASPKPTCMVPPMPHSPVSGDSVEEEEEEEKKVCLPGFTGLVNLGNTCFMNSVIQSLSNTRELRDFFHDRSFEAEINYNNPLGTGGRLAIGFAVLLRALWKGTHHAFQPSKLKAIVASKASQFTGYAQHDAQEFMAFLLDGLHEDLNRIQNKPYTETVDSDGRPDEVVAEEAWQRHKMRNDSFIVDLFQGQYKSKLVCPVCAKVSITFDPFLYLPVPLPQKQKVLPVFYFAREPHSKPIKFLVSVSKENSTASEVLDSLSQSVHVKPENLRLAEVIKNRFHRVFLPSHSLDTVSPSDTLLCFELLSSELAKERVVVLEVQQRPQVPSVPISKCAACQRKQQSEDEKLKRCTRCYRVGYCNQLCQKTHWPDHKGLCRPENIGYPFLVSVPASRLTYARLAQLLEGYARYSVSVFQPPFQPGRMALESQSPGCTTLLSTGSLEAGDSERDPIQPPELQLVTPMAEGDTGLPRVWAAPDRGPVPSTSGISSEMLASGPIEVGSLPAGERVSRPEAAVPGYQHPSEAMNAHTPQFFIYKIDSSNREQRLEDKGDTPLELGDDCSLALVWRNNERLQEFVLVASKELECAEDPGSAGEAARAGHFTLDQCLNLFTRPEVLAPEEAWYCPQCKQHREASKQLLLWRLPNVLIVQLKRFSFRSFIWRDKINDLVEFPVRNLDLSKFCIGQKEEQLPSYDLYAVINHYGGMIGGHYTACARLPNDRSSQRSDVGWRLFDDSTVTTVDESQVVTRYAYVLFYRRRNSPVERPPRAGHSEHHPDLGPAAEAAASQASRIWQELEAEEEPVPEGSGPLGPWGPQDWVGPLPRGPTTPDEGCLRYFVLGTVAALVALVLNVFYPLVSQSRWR
In short: (§1)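 Triplicate samples of HEK293T lysate, 495 µg each, received fragment at 200 µM or vehicle for 3 h, followed by Biotin-Ahx-Ub-VS (0.5 µM final) for 1 h. After NeutrAvidin enrichment of labelled DUBs and LysC/trypsin digestion, peptides were run by diaPASEF LC-MS/MS. The values are average log2 fragment/vehicle ratios from global-median-normalised Spectronaut label-free quantities, tested by unpaired t-test on proteins having ≥2 unique peptides.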

USP22 = target: T2, USP22 (UniProt Q9UPT9)
T2 sequence (whole entry): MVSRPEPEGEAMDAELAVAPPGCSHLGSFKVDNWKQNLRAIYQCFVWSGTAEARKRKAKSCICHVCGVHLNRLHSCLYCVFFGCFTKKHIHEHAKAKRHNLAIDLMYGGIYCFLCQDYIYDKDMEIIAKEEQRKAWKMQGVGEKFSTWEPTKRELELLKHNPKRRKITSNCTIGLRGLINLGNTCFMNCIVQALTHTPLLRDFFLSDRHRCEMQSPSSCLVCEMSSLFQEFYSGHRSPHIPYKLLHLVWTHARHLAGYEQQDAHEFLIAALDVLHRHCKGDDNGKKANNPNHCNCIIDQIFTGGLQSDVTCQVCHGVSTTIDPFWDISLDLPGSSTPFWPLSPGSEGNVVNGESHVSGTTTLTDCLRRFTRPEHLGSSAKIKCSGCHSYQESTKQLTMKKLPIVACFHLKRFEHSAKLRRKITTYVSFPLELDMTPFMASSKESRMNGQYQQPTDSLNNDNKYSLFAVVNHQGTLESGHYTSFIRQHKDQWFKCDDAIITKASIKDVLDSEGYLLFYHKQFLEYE
In short: as §1

USP24 = USP24 (UniProt Q9UPU5)
Chain of USP24 (Q9UPU5 whole entry): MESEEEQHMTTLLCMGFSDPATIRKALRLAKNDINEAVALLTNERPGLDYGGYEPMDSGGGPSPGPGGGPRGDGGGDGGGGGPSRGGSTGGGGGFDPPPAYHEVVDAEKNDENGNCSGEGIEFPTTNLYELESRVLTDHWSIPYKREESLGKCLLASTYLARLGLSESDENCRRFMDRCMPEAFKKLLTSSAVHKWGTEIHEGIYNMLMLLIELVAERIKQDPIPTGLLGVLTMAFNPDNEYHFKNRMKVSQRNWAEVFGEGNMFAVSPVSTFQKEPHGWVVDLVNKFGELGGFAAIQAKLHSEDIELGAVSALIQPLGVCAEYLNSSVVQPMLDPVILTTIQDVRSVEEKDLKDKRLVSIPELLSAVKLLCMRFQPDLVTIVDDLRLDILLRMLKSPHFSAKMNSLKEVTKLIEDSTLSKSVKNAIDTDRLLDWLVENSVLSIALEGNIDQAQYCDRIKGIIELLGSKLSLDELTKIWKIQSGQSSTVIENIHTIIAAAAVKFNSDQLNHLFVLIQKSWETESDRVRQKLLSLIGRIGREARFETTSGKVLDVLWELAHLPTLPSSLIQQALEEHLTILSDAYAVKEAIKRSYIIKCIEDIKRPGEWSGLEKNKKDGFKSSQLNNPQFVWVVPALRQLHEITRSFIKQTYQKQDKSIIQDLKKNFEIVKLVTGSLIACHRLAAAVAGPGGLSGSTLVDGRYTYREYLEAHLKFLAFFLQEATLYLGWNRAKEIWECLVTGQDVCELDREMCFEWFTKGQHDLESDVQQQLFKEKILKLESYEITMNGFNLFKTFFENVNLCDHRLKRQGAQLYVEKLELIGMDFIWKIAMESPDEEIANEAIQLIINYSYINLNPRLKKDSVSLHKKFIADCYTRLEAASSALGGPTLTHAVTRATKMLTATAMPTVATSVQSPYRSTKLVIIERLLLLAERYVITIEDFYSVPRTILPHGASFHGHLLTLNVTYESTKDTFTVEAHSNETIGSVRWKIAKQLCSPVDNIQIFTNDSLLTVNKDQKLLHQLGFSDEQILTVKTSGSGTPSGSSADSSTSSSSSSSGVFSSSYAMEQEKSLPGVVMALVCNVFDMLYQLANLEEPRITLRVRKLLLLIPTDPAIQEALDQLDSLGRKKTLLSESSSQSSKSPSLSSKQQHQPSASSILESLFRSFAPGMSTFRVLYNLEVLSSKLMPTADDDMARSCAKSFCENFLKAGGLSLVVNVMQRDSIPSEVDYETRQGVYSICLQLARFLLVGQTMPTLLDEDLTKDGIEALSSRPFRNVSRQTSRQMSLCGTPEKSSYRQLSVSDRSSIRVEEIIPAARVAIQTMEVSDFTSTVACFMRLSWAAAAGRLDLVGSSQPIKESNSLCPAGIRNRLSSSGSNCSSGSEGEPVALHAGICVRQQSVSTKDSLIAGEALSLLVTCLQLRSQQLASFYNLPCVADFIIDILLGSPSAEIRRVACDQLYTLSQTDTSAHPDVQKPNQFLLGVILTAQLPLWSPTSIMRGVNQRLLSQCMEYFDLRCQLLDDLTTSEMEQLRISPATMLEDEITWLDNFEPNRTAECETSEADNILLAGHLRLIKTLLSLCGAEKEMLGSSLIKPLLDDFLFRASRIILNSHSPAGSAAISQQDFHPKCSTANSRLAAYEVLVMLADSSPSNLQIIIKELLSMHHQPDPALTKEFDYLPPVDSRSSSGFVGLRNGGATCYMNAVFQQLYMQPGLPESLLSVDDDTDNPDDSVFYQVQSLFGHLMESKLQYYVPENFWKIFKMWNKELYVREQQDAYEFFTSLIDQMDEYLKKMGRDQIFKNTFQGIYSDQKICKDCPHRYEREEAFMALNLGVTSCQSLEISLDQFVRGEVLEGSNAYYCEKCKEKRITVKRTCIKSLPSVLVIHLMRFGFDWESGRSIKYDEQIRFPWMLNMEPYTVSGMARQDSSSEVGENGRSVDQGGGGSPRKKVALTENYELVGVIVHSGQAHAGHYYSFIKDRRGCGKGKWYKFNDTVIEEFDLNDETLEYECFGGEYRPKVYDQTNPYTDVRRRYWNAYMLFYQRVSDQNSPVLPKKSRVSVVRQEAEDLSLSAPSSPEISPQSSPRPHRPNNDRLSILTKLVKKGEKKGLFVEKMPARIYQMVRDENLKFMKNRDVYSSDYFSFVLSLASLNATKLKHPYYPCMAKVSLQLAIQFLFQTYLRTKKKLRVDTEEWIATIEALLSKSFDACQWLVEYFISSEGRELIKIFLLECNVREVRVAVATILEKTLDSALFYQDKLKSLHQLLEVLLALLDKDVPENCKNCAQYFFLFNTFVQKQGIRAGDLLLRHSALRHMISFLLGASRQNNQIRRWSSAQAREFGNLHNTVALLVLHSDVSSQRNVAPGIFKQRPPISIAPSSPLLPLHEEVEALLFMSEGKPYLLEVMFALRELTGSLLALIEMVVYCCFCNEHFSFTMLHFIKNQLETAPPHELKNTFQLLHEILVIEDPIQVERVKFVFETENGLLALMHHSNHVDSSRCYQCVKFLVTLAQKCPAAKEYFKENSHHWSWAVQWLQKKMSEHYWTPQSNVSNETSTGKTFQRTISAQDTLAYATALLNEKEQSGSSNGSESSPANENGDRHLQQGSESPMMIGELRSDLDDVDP
In short: as §1

USP25 = target: T3, USP25 (UniProt Q9UHP3)
T3 sequence (whole entry): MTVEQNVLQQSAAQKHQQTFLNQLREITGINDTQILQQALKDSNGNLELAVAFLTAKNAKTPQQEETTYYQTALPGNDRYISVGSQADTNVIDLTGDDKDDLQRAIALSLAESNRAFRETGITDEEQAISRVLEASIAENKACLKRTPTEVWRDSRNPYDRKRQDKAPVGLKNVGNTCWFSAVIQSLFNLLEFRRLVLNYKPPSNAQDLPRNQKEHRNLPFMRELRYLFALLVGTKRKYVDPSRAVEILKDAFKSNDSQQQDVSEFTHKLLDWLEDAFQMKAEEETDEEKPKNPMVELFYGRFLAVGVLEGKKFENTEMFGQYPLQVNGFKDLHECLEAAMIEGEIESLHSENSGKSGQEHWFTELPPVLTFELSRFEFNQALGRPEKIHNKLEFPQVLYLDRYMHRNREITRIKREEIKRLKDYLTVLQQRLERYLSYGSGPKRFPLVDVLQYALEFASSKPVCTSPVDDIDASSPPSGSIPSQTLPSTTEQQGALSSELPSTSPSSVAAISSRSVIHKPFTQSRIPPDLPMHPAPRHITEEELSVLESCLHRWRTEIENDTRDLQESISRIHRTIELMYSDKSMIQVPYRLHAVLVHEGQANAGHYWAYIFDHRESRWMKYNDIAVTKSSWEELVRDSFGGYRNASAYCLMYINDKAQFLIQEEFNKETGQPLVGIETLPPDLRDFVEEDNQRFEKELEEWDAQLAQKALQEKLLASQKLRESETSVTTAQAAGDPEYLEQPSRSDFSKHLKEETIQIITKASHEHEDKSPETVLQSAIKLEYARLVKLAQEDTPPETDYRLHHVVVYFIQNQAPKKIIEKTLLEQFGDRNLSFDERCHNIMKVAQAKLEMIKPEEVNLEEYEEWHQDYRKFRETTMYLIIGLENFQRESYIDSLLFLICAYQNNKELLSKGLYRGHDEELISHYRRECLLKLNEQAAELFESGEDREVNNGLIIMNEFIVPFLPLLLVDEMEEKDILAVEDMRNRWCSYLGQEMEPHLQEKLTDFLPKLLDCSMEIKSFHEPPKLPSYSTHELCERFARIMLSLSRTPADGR
In short: as §1

USP28 = target: T4, USP28 (UniProt Q96RU2)
T4 sequence (whole entry): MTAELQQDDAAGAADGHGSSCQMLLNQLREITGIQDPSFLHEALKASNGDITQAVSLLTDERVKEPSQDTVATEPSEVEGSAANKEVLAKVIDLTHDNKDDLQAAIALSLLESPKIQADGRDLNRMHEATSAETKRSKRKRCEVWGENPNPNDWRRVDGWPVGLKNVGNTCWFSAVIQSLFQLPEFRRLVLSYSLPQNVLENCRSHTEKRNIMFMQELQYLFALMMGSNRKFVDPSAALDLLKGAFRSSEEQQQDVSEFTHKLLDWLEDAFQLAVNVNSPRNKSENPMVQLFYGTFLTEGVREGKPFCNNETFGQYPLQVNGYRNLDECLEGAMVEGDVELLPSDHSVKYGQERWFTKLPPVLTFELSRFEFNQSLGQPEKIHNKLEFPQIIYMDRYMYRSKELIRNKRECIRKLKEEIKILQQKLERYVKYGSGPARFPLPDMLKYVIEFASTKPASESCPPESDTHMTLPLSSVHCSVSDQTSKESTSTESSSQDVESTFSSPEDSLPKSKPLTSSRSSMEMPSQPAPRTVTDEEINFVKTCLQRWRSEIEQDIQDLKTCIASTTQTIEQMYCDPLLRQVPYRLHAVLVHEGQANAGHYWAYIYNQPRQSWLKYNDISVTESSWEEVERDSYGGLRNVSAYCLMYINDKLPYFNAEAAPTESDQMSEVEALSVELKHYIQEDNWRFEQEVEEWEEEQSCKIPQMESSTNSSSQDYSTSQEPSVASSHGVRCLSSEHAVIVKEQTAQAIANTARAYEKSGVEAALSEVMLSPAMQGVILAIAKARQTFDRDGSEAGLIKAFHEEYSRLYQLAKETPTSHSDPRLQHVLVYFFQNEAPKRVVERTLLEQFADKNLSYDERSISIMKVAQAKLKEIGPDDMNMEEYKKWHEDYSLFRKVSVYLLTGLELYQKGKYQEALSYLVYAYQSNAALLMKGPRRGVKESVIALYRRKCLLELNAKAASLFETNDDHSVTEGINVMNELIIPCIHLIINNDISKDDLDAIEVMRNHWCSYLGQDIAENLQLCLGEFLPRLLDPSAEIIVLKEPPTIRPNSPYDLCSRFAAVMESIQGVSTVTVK
In short: as §1

Measured: log2 ratio of Biotin-Ahx-Ub-VS probe labelling

O=C(CCl)Nc1ccccc1C(F)(F)F
inactive: USP19 -0.154 | USP22 -0.117 | USP24 -0.445 | USP25 -0.713 | USP28 -0.598
